Data as given in PubChem BioAssay AID504766 (The Scripps Research Institute Molecular Screening Center, 2011).
“And” between values parts separate entries of the source, which are not always exact repeats. Identical values can stand only once. Out of some 340,000 compounds screened, about 3,400 (1%) were called active.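 Rule for the calls: active = inhibition above the mean over all tested compounds plus 3 SD (cut at about 4.2% in these data); inactive = the rest.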 The list comes from a sample in which actives are over-represented; it also holds similar structures and randomly drawn compounds.

target: Nuclear receptor subfamily 0 group B member 1 (Homo sapiens) (UniProt P51843); test: DAX1 (NR0B1) inhibitors, primary screen, cell-based, HEK293, Gal4-DAX1, luciferase luminescence (AID 504766); conditions: HEK293 Gal4-DAX1 luciferase reporter, at 6.75 µM, hits give high values;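 note: 0% = DAX1-transfected cells with DMSO and 100% = empty-vector control cells with DMSO; inhibition shows as a rise in luminescence from relieved DAX1 repression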
Sequence (P51843 207-470 limits assumed): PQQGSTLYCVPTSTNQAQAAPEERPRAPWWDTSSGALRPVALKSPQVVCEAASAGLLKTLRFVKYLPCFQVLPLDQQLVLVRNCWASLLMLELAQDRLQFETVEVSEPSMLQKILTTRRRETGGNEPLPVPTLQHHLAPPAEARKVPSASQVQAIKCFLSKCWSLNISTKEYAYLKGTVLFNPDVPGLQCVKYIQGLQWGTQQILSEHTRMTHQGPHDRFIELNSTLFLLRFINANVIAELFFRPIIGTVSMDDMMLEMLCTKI

inhibition, inactive:
CC(C)n1ncc2c(C(=O)N3CCN(Cc4cccs4)CC3)cc(C3CC3)nc21 -1.38%
COc1ccc(NC2CCCN(C(=O)c3ccccc3-c3ncc[nH]3)C2)cc1 (stereo unspecified) -0.18%
CC(CCc1ccccc1)NC(=O)c1ccc(Br)o1 (stereo unspecified) -0.46%
O=C(COc1ccccc1F)NNC(=O)c1cc(Br)ccc1Cl 0.63%
CC(C)CNS(=O)(=O)c1ccc(C(=O)Nc2ccc3c(c2)OCO3)cc1 0.58%
O=C(CCC(=O)c1cccs1)Nc1nc2ccccc2s1 0.63%
CCCCCCNC(=O)O[C@H]1CN(C(=O)OC(C)C)N(C(=O)OC(C)C)[C@@H]2CN(S(=O)(=O)c3ccc(C)cc3)C[C@]12O 0.72%
C[C@@H]1CN([C@@H](C)CO)C(=O)CCCn2nncc2CO[C@@H]1CN(C)S(=O)(=O)c1ccc(-c2ccccc2)cc1 0.31%
CCc1cc(C(=O)N(CC)CC(=O)Nc2c(F)cccc2F)sc1C 1.94%
O=C(/C=C\c1ccc2c(c1)OCO2)NC1(C(=O)Nc2ccc3c(c2)OCCO3)CCCCC1 -0.83%
COCCCn1c(=O)/c(=C/c2ccccc2OC(C)C)s/c1=C(\C#N)C(=O)Nc1ccc(C(=O)O)cc1 1.28%
COc1ccccc1-n1c(SCC(=O)Nc2ccc(Cl)cc2)nc(O)c(Cc2ccccc2)c1=O 1.11%
Cc1c(NC(=O)COC(=O)/C=C/c2cccc(F)c2)c(=O)n(-c2ccccc2)n1C -0.66%
COc1ccc2c(c1)CCCO[C@]21O[C@H](CCO)C[C@H](O)[C@H]1O 0.36%
CC(=O)c1ccc(S(=O)(=O)NCc2nnnn2-c2ccccc2)cc1 0.03%
C[C@@H]1CN([C@H](C)CO)S(=O)(=O)c2ccc(C#C[C@@H](C)O)cc2O[C@@H]1CN(C)Cc1ccc(-c2ccccc2)cc1 -0.61%
COc1ccccc1N1CCN(/N=C\C(Br)=C\c2ccccc2)CC1 -0.74%
COc1ccc(CNC(=O)C2CCC(CNc3c(N4CCOCC4)c(=O)c3=O)CC2)cc1 (stereo unspecified) -0.15% and -0.24%
O=C(CSC(=S)N1CCOCC1)c1ccccc1 -3.24%
COc1ccccc1C(=O)NC(=S)Nc1ccc(N2CCOCC2)cc1 0.43%
CCOC(=O)c1ccc(NC(=S)Nc2cc(C)cc(C)n2)cc1 1.42%
CCc1ccccc1NC(=O)CN1CCN(C(=O)c2cc(C3CC3)nn2-c2ccccc2)CC1 -0.77%
CCC(Oc1ccccc1)C(=O)OCC(=O)Nc1c(C)nn(-c2ccccc2)c1C (stereo unspecified) 0.21%
CN1CCN(c2ccncc2S(=O)(=O)N2CCCC2)CC1 0.96%
COC(=O)/C=C/C(=O)NCc1ccco1 1.74%
O=C(O)c1ccccc1Cc1ccc(F)c2ccccc12 1.12%
COC(=O)c1c(NC(=O)CN(c2ccc(C)c(C)c2)S(C)(=O)=O)sc2c1CCCC2 0.52%
COCCCn1c(C(=O)NC2CCCCC2)cc2c(=O)n3cccc(C)c3nc21 -1.22%
CCn1c(SCC(=O)N2CCCC2=O)nc2ccccc21 1.3%
COc1ccc(N(CC(=O)Nc2cccc3ccccc23)S(C)(=O)=O)c(OC)c1 -0.73%
COc1ccc(CCNC(=O)CSc2nnc3ccc(-c4ccncc4)nn23)cc1 2.31%
CC(C)CCC(=O)Nc1cc(S(=O)(=O)N2CCOCC2)ccc1N1CCCC1 -0.01%
COc1ccc(NC(=O)C[C@H]2C(=O)N(CCc3ccccc3)C[C@@H]2C)cc1 0.1%
COc1ccc(OC)c(C(=O)NC2CCCc3c2cnn3-c2cc(C)cc(C)c2)c1 (stereo unspecified) -1.87%
CC(Sc1nnnn1C1CCCCC1)C(=O)O (stereo unspecified) -0.46%
C[C@@H]1CN([C@H](C)CO)C(=O)CCCn2nncc2CO[C@@H]1CN(C)S(=O)(=O)c1cccc(C#N)c1 2.66%
COc1ccc2nc(-c3ccccn3)ccc2c1 -0.26%
COCC1CCCCN1C(=O)c1cc(COc2ccc(C)c(C)c2)on1 (stereo unspecified) 2.51%
Cc1cc(C)c(C#N)c(SCc2ccc3c(c2)OCO3)n1 -0.08%
CC(C)C1CCN(C(=O)C2CCC(=O)N(C3CCCCCC3)C2)CC1 (stereo unspecified) 1.56%
CC1CN(C(=O)c2cccc(NS(=O)(=O)c3ccc(Br)cc3)c2)CC(C)O1 (stereo unspecified) 0.52%
CCN(CC)CCNc1ccc(Cl)cc1[N+](=O)[O-] 0.15%
O=[N+]([O-])c1ccc(C=NN=Cc2ccc([N+](=O)[O-])cc2)cc1 0.89%
Nc1nnc(SCC(=O)Nc2ccc3nc(SCC(=O)Nc4ccccc4)sc3c2)s1 -3.13%
COc1cc(C(=O)OCCCN2CCOCC2)cc(OC)c1OC 0.71%
CC(Sc1ccc(S(=O)(=O)N2CCN(C)CC2)cn1)C(=O)NC1CCCC(C)C1C (stereo unspecified) 0.86%
CC1=C(C(=O)N2CCOCC2)CC(CC(=O)NCc2ccco2)C(=O)N1Cc1ccc(F)cc1 (stereo unspecified) 1.82%
O=C(CC12CC3CC(CC(C3)C1)C2)NCc1ccco1 -0.86%
CN(C)C(CNC(=O)c1cccc(S(=O)(=O)N2CCc3ccccc3C2)c1)c1ccccc1 (stereo unspecified) -0.17%
COc1ccc(OC)c(/C=C/C(=O)OCC(=O)Nc2ccc3c(c2)OCCO3)c1 0.21%
CCn1c(SCC(=O)Nc2ccc3c(c2)OCCO3)nnc1C(C)C 2.27%
CNC(=S)N1N=C(c2ccccc2)CC1c1ccc(Br)cc1 (stereo unspecified) 1.07%
Cn1c(CCN2CCN(c3ccccn3)CC2)nc2cc(NS(=O)(=O)c3ccc(F)cc3)ccc21 0.29%
O=C(CN1CCN(c2ccccc2F)CC1)c1ccc2c(c1)OCO2 -0.06%
N#CC1(Nc2ccc3c4c(cccc24)CC3)CCCCC1 -0.16%
Cc1cc(C)c2c(=O)n3c(nc2c1)C(CC(C)C)NC(=O)c1cc2ccccc2cc1-3 (stereo unspecified) 0.81%
C[C@H]1CN([C@@H](C)CO)C(=O)CCCn2cc(nn2)CO[C@@H]1CN(C)S(=O)(=O)c1cccc(C#N)c1 -0.32%
CC1C(=O)N(Cc2cn(Cc3ccco3)nn2)CCS(=O)(=O)N1Cc1ccc(-c2cccc(CO)c2)cc1 (stereo unspecified) 0.37%
COc1cc(SC)ccc1C(=O)N(Cc1ccccc1)c1ccccc1 -0.88%
CCCCCCNC(=O)O[C@]12C[C@@H](C(=O)OC)[C@@H](C(=O)OC)C[C@@]1(O)CN(S(=O)(=O)c1ccc(C)cc1)C2 0.26%
Cc1ccc(-c2ccc(CN3C(C(C)C)C(=O)N(Cc4cn(CCC5OCCO5)nn4)CCS3(=O)=O)cc2)cc1 (stereo unspecified) -1.47%
C[C@H]1Cn2cnc(C(=O)N[C@H](C)c3ccccc3)c2C(=O)N1 1.52%
N#Cc1c(NC(=O)CCCl)sc2c1CCCCC2 1.1%
COc1ccc([C@H]2N[C@]3(CCCN(CC4CCCCC4)C3=O)[C@H]3C(=O)N(C)C(=O)[C@@H]23)cc1 0.64%
COc1ccc(CCNC(=O)CN(c2ccccc2)S(=O)(=O)c2ccccc2)cc1 -1.2%
CCOc1ccc(CCNC(=O)COC(=O)c2ccc(C)c(S(=O)(=O)N3CCOCC3)c2)cc1OCC -0.65%
O=C(Nc1ccc(Sc2ccc(Br)cc2)cc1)c1ccco1 -0.97%
C[C@H]1CN([C@@H](C)CO)C(=O)c2cc(-c3cccc(F)c3)cnc2O[C@@H]1CN(C)S(C)(=O)=O 3.06%
O=Cc1cn(CCOc2ccc(F)cc2)c2ccccc12 -0.3%
COc1ccc(-c2ccc(CN3C(CC(C)C)C(=O)N(Cc4cn(CC5CCCCC5)nn4)CCS3(=O)=O)cc2)cc1 (stereo unspecified) 1.23%
Cc1cccc(C)c1OCC(=O)NC(Cc1c[nH]c2ccccc12)C(=O)O (stereo unspecified) 0.88%

inhibition, active:
COC(=O)c1sccc1NC(=O)c1csc2c1CCCC2 4.39%
C=CCSC(CC)(CC)C(N)=O 4.43%
COC(=O)C1C(=O)c2c([nH]c(C(=O)OCCSC)c2C)CC1C (stereo unspecified) 5.56%
CCOC(OCC)c1ccc(/C=C\c2nccc(N)n2)cc1 4.34%
Cc1cccc(/C(N)=N/OC(=O)c2ccccc2Cl)c1 4.97%
CSc1nnnn1-c1c(C)cc(C)cc1C 5.68%
COc1ccc(/C=C(/NC(=O)c2ccco2)C(=O)Nc2ccc(C(C)=O)cc2)cc1 4.81%
O=[N+]([O-])c1cc(Cl)cc(/C=N/NC(=S)Nc2cc(S(=O)(=O)N3CCOCC3)ccc2Cl)c1O 4.75%
N#CCCN1CCN(S(=O)(=O)c2ccc(S(=O)(=O)NC3CCCCC3)cc2)CC1 4.67%
Cc1cc2ccccc2n1CCC(=O)O 6.77%
COc1ccc(/C=C2\N=C3CCCN3C2=O)cc1 4.84%
CCCCCCOC(=O)NCC(O)c1ccccc1 (stereo unspecified) 4.4%
c1ccc(-c2c[nH]c(-c3ccccc3)c2)cc1 4.28%
Cc1ccc(Nc2nc(N)nc(CSc3nnc(C)s3)n2)cc1 4.29%
Cc1nc2c(ncn2-c2ccccc2)c(=O)n1NC(=O)CN1CCCC1 8.39%
COc1cccc(NC(=S)NC(=O)c2c(Cl)c(C)nn2C)c1 4.28%
CCOC(=O)C1(C(F)(F)F)N=C(N(C)C)OC(N(C)C)=N1 5.05%
CC(Sc1nnnn1C)C(=O)NC(=O)NC1CCCCC1 (stereo unspecified) 4.23%
Cn1c(=O)n(C)c2cc(C(=O)Nc3ccc4c(c3)OCO4)ccc21 13.2%
CC(=O)NC(Cc1c[nH]c2ccccc12)C(=O)O (stereo unspecified) 9.87%
